Screening data (PubChem)
Hits are enriched below; roughly 3.7% of the tested compounds scored in any of these assays.
NALP3 yeast inh – NALP3 inhibition in yeast. Yeast reconstituted NLRP3/ASC/caspase-1, beta-gal luminescence, 24 h. inhibition, % at 10 µM. 0.39% of 330,000 active;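 active = inhibition of 50% or more; inactive = inhibition below 50%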
tim10-1 inh – tim10-1 yeast growth inhibition; S. cerevisiae tim10-1 ts strain growth, BacTiter-Glo, 24 h; 2.2% of 330,000 active; inhibition, % at 20 µM;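 active = inhibition of at least 40%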;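 note: mutant grown at 25 °C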
TIM10 inh – growth inhibitors of TIM10 yeast strain; 1.4% of 330,000 active; S. cerevisiae TIM10 strain growth, BacTiter-Glo luminescence, 24 h; inhibition, % at 10 µM;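 active = inhibition of 40% or more at the single tested concentration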;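 note: wild-type TIM10 isogenic control strain grown at permissive 25 °C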
tim23-1 inh – growth inhibitors of tim23-1 mutant yeast; S. cerevisiae tim23-1 growth, BacTiter-Glo luminescence, 24 h; inhibition, % at 20 µM; 1.3% of 330,000 active; AID 463212;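 active = growth inhibition of the mutant yeast at or above 50%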;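 note: temperature-sensitive mutant grown at 25 °C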
PfHsp90 set2 – growth inhibition of yeast expressing Plasmodium Hsp90 | S. cerevisiae expressing PfHsp90, BacTiter-Glo ATP, 48 h; yeast lacking PDR1 and PDR3 efflux regulators | AID 504621 | 0.32% of 310,000 active | inhibition, % at 9.4 µM;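 active = every replicate shows inhibition above about 80%, whatever the replicate mean, limit read from the data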
tim10 confirm – confirmation of TIM10 yeast growth inhibitors | shares compounds with TIM10 inh | S. cerevisiae tim10 strain growth, BacTiter-Glo luminescence, 24 h | inhibition, % at 10 µM | 63% of 4,600 active | AID 463215;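 active = inhibition of yeast growth at or above a set limit in either of two replicates at 10 µM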; note: this counterscreen used the strain with wild-type TIM10
Hits are given with their value; n = inactive; x = no result shown.

SMILES	NALP3 yeast inh	tim10-1 inh	TIM10 inh	tim23-1 inh	PfHsp90 set2	tim10 confirm
COc1ccc(/C=C/C(=O)Nc2cc(C)on2)cc1	n	n	n	n	n	x
CCc1nc2c(cnn2-c2ccc(Cl)cc2)c(=O)n1-c1ccc(OC)cc1	n	n	41.6	n	n	n
CC(CC(=O)OCC(=O)NCc1ccc(Cl)cc1)c1ccccc1 (stereo not drawn)	n	n	n	n	n	x
O=C(Nc1ccc(Cl)c(Cl)c1)O/N=C/c1ccncc1	n	n	43.0	n	n	n
O=[N+]([O-])c1cccc(-c2cc(-c3cc(Br)ccc3O)[nH]n2)c1	n	n	47	n	n	43
Cc1ccc(NC2CCCN(C(=O)c3ccc(F)cc3)C2)cc1C (stereo not drawn)	n	n	n	n	n	x
COc1ccc(C(=O)OCC(=O)NCC2CCCO2)c(F)c1 (stereo not drawn)	n	n	n	n	n	x
c1ccc(OCCSc2nc3ccccc3[nH]2)cc1	n	n	n	n	n	x
CCc1ccc(N=CC23c4ccccc4C(c4ccccc42)C2C(=O)N(c4ccc(OC)cc4)C(=O)C23)cc1 (stereo not drawn)	n	n	64.4	n	n	47.5
COc1cc2c(C(=O)N3CCOCC3)c(CSc3ccccc3)n(C)c2cc1Br	n	n	40.4	n	n	29.7
Cc1cccc(NS(=O)(=O)c2cccc(C(=O)NCC3(N4CCCCC4)CCCCC3)c2)c1	n	n	n	n	n	x
CC(=O)c1ccc(N2Cc3ccccc3C2=NC(=O)c2cccs2)cc1	n	n	n	n	n	x
O=C(OCc1ccc(Br)cc1)c1ccncc1	n	n	n	n	n	x
O=C(Nc1ccc(F)c(Cl)c1)c1ccc2c(=O)n3c(nc2c1)CCCCC3	n	n	60	n	n	46
Cc1ccc(NC(=O)CCC(=O)c2ccc(Cl)s2)nc1	n	n	n	n	n	x
CC(=O)Nc1ccc2nc(-c3cccs3)[nH]c2c1	n	n	n	n	n	x
O=C(Nc1nc2ccc(Br)cc2s1)c1ccco1	n	n	n	n	n	x
CCOC(=O)c1cc(CC)sc1NC(=O)c1cc(OCC)c(OCC)c(OCC)c1	n	n	n	n	x	x
Cc1ccc(S(=O)(=O)N2CCOCC2)cc1C(=O)N1CC(C)OC(C)C1 (stereo not drawn)	n	n	n	n	n	x
FC(F)(F)c1nnc(-c2ccccc2)nc1Sc1ccccc1	n	n	45	n	n	n
C=CCc1c(C)nc(-c2ccccc2)nc1Nc1ccc(O)cc1	n	n	40	n	n	n
CCOC(=O)c1c(CN2CCOCC2)n(-c2ccccc2)c2cc(Br)c(O)c(CN(C)C)c12	n	n	56.8	n	n	39.9
Cc1cccc2cc(C(c3nnnn3C(C)(C)C)N(Cc3ccco3)CC3CCCO3)c(=O)[nH]c12 (stereo not drawn)	n	n	n	n	x	x
Cc1nn2c(-c3ccco3)nnc2c2ccccc12	n	n	62	n	x	48
Cc1ccccc1CS(=O)(=O)Cc1ccc(C(=O)NCCCN2CC(C)CC(C)C2)o1 (stereo not drawn)	n	n	95	n	n	n
SMILES	NALP3 yeast inh	tim10-1 inh	TIM10 inh	tim23-1 inh	PfHsp90 set2	tim10 confirm
COc1ccc(-c2[nH]n(-c3ccc([N+](=O)[O-])cc3)c(=O)c2C=NCc2ccc(F)cc2)cc1	n	n	n	n	n	x
Cc1ccc(C(O)P(=O)(OC2CCCCC2)OC2CCCCC2)cc1 (stereo not drawn)	n	n	40	n	n	39
CC(CN1CCCCC1)OC(=O)c1cccc(F)c1 (stereo not drawn)	n	n	97	n	n	n
O=C(Nc1ccccn1)c1ccc2c(=O)n3c(nc2c1)CCCCC3	n	n	51	n	n	35
CCCCCOC(=O)c1ccc(NC(=O)c2ccco2)cc1	n	n	41	n	x	n
O=Cc1ccccc1OCc1nnsc1Cl	n	n	n	n	n	x
C=CCOc1c(Cl)cc(CNCCC)cc1Cl	n	n	n	n	n	x
Cn1c2ccccc2c(=O)c2cc(C#Cc3ccsc3)ccc21	n	n	n	n	n	x
Cn1c(N/N=C/c2c[nH]c3ccccc23)nc2ccccc21	n	n	n	n	n	x
C=CCOC(=O)C1=C(C)NC(=S)NC1/C=C/c1ccccc1 (stereo not drawn)	n	n	43	n	n	n
O=C(NC1CCCC1)C1CCCN1C(=O)Oc1ccccc1 (stereo not drawn)	n	n	n	n	n	x
O=C(NC(=S)Nc1ccc(Cc2ccncc2)cc1)c1ccccc1	n	n	51	n	n	n
C=C(C)COc1ccc(-c2[nH]ncc2-c2ccc(Br)cc2)c(O)c1	n	n	49	n	n	n
N#C/C(=C\c1ccc(O)cc1)C(=O)NCc1ccccc1	n	n	n	n	n	x
CC12CC(c3ccccc3O1)N(C(=O)c1ccco1)C(=S)N2c1ccc(F)cc1 (stereo not drawn)	n	n	42	n	n	40
